An excerpt weighted towards active compounds, which were near 21% of everything screened.
Shiga inhibitor = blocks Shiga toxin action in Vero cells | inhibition, % at 38.7 µM | actives 9.2% (n = 290,000) | Vero cells, Shiga toxin protein synthesis inhibition reporter; in the data active = inhibition mostly above about 28%, no sharp cut-off; inactive = mostly below about 43%
Pf growth 48h = inhibits P. falciparum growth in the first generation, 48 h; actives 5.9% (n = 310,000); Potency, µM (series often up to 28.7 µM), most hits filed as inhibitors; AID 504832; P. falciparum luciferase growth in erythrocytes, 48 h
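Erythrocytes infected with P. falciparum carrying an integrated firefly luciferase reporter (2% hematocrit, 0.1% parasitemia final) were exposed to compounds in RPMI 1640 with 0.5% Albumax at 37 C, 5% CO2. Growth inhibition was scored as reduced luminescence.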
HCV inh = inhibitors of hepatitis C virus infection. actives 3.4% (n = 340,000). Potency, µM (titrated, usually from 41.8 µM), actives largely listed as inhibitors. Huh7.5.1 HCVcc-Cre infection, luciferase reporter, 44 h. AID 651820
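A cell-based infection assay in which seeded cells (1,000 per well) receive test compound after 4 h, are inoculated with HCVcc-Cre at approximately 0.5 moi, and are incubated 44 h before luminescence detection.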
Pf growth 96h = P. falciparum growth inhibition at 96 hours; P. falciparum luciferase reporter growth, 96 h; Potency, µM (top dose mostly 28.7 µM), hits mostly inhibitors; actives 6.9% (n = 320,000); AID 504834
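Cell-based qHTS: luciferase-tagged P. falciparum in erythrocytes (2% hematocrit, 0.05% parasitemia final) incubated with compounds for 96 hours, 37 C, 5% CO2; luciferase detection reagent then added and luminescence measured.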
AMA1 RON2 block = AMA1-RON2 (P. falciparum) interaction inhibition. AlphaScreen AMA1-biotinylated RON2 peptide binding. Potency, µM (highest dose often 58.2 µM), most hits filed as inhibitors. actives 0.2% (n = 360,000). AID 720542; also: nearly all actives have a fitted effect of over 45% in size
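AMA1 (3D7) with his tag at 25 nM final met compounds first, then biotinylated RON2 peptide at 25 nM; detection used donor plus acceptor beads, 10 µg/mL apiece, read by AlphaScreen after 30 min at room temperature.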
Cycloheximide cs = affects cycloheximide protein synthesis inhibition readout, counter-screen. cell reporter, cycloheximide protein synthesis inhibition counterscreen. max response, %. actives 12% (n = 300,000); in the data active = max response mostly above about 13%, no sharp cut-off; inactive = mostly below about 14%; also: read at 38.3 µM for the half of the compounds with a filed dose
Numbers stand for hits; . = inactive; ? = inconclusive; / = no result shown; + = active, no number; [ ] = remark or other dose. Unless noted, calls follow the shape of the dose curve; as a rule, active = well fitted curve in the direction sought with a large enough effect; inconclusive = small, poorly fitted or top-dose-only effect, or another doubt; inactive = no such curve, though single readings can be large; an effect the other way counts as inactive or inconclusive.

SMILES | Shiga inhibitor | Pf growth 48h | HCV inh | Pf growth 96h | AMA1 RON2 block | Cycloheximide cs
Cc1c(CCC(=O)NC2CC2)c(=O)oc2cc(O)ccc12 | . | ? | . | ? | . | .
c1ccc(-c2nc(-n3ccnc3)nc(-n3ccnc3)n2)cc1 | . | 8.28µM | ? | 2.33µM | . | .
Cc1nc(NC(=O)c2ccc(Cl)cc2)sc1-c1csc(Nc2cccc(F)c2)n1 | . | 13µM | / | 2.6µM | / | 24
COC(=O)C1=C(C)N(C)C(C)=C(C(=O)OC)C1c1ccsc1 | . | ? | . | . | . | .
Cc1nonc1CN(C)C(=O)CC1C(=O)NCCN1Cc1c(F)cccc1Cl (centres undefined) | . | . | . | . | . | .
COC(=O)C1=CN(CCOC23CC4CC(CC(C4)C2)C3)C=C(C(=O)OC)C1c1ccsc1 | . | ? | 31.6µM | ? | . | .
CC(C)(C)c1ccc(S(=O)(=O)N2CCCC2C(=O)NC2=NCCS2)cc1 (centres undefined) | . | ? | . | ? | . | .
COc1cc(NCc2ccccc2O)c2ncccc2c1 | . | ? | . | ? | . | 20
CCOC(CNC(=O)c1cc(C)nn1-c1ccccc1)OCC | . | . | . | / | . | .
CCOC(=O)c1c(C)[nH]c(C)c1C(=O)CN1C(=O)NC2(CCCCCC2)C1=O | / | 6.6µM | . | ? | . | /
O=Cc1cccn1Cc1ccccc1[N+](=O)[O-] | . | . | . | 9.28µM | . | 33.1
Cc1[nH]c(=O)[nH]c(=O)c1S(=O)(=O)Nc1cccc(C(F)(F)F)c1 | . | . | . | ? | . | .
Cc1ccc(NC2CCCN(C(=O)CSc3ccncc3)C2)cc1C (centres undefined) | . | . | . | 13µM | . | .
COc1cc(C(=O)O)ccc1OCc1ccncc1 | . | . | . | . | . | .
COc1cccc(CN(C)C(=O)c2csc3c2CCCC3)c1OC | . | . | . | ? | . | .
c1ccc(N2CCN(c3ncnc4c3oc3ccccc34)CC2)cc1 | . | . | . | . | . | .
CC1Nc2ncnc(N3CCOCC3)c2N(Cc2ccc(Cl)cc2)C1=O (centres undefined) | / | ? | . | ? | . | /
O=C(c1ccc2c3c(cccc13)CC2)C1CCCN(Cc2cccnc2)C1 (centres undefined) | . | 1.65µM | 22.4µM | ? | ? | .
Cc1cccc(S(=O)(=O)NC(=O)C2(C)CCN2C(=O)Cc2ccc(-c3ccccc3)cc2)c1 (centres undefined) | / | / | / | / | . | /
COC(=O)C1=CN(Cc2ccc(OC)cc2)C=C(C(=O)OC)C1c1ccsc1 | . | 7.38µM | . | . | . | .
CC(=O)Oc1cccc(N2C(=O)c3ccc(C(=O)O)cc3C2=O)c1 | . | . | . | ? | . | .
COC(=O)[C@@]12C[C@@H](CC(=O)NCCc3ccccc3OC)C(=O)N(Cc3cccc4ccccc34)C1=CCC(C)(C)C2 | / | / | / | / | . | /
Cc1ccc(NC2CCCN(C(=O)Cc3nonc3C)C2)cc1C (centres undefined) | . | . | . | ? | . | .
Cc1ccc(Nc2nc(-c3sc(NC(=O)c4cccc(Cl)c4)nc3C)cs2)cc1 | . | 2.3µM | / | 4.1µM | / | .
COc1cccc(C(=O)Nc2ccc(C(=O)NCC3CCCO3)cc2)c1 (centres undefined) | / | / | . | / | . | /
SMILES | Shiga inhibitor | Pf growth 48h | HCV inh | Pf growth 96h | AMA1 RON2 block | Cycloheximide cs
CC[C@@]1(O)C(=O)OCc2c1cc1n(c2=O)Cc2cc3c(CN(C)C)c(O)ccc3nc2-1 | / | 8.5µM | ? | 11µM | ? | /
COc1ccc2ncc(S(=O)(=O)c3ccccc3)c(N3CCN(c4ccccc4)CC3)c2c1 | . | 7.38µM | ? | 13.1µM | . | .
Cc1c(C(=O)NCCC#N)sc(=O)n1Cc1ccc(C(=O)N(C)C)cc1 | / | / | / | / | . | /
CC(C)OCCCNc1ncnc2c1cnn2-c1ccccc1 | 55 | ? | ? | ? | . | .
Cc1ccc(/C=C/C(=O)NC2=NCCS2)cc1 | 92 | . | . | ? | . | 70
Nc1nc(NCc2c(F)cccc2Cl)nn1-c1ccccc1 | 55.9 | . | . | / | . | 25.1
CCOc1ccc(CNC(=O)c2ccc(Sc3ccc(C)cc3)c(NC(C)=O)c2)cc1OC | . | . | ? | 12µM | . | .
Cc1c(C)n(CCc2ccccc2)c2ncnc(NN)c12 | . | . | . | . | . | 16.4
C=C1C(=O)O[C@@H]2C[C@@H](C)[C@@H]3C=CC(=O)[C@@]3(C)[C@@H](OC(=O)CC(=O)O[C@H]3[C@@H]4C(=C)C(=O)O[C@@H]4C[C@@H](C)[C@@H]4C=CC(=O)[C@]43C)[C@H]12 | . | 1.04µM | 1.12µM | 1.31µM | . | .
c1ccc(-c2nc(CSc3nnnn3-c3ccccc3)cs2)cc1 | . | . | . | . | . | .
O=C(CSc1ncnc2c1oc1ccccc12)Nc1ccccc1F | . | / | . | . | . | .
Cc1cccc2c1ncc1c(=O)n(-c3ccccc3)[nH]c12 | 90 | . | . | ? | . | 30
O=C1C=C(c2ccccc2)C(c2ccccc2)C1 (centres undefined) | / | / | . | / | . | /
O=C1NCCN(Cc2cccc(Oc3ccccc3)c2)C1CC(=O)N1CCCO1 (centres undefined) | . | . | . | 5.22µM | . | .
O=C(c1cc2ccccc2[nH]1)N(Cc1cccnc1)CC1CCCN(C2CCCCC2)C1 (centres undefined) | . | 10µM | ? | ? | . | 15
COc1ccccc1N1CCN(C(=O)C2CCCN(c3ncnc4c3nc3n4CCCCC3)C2)CC1 (centres undefined) | . | 9.3µM | ? | . | . | .
COc1cccc2cc(C(=O)NCCC3=CCCCC3)c(=O)oc12 | . | . | . | ? | . | .
CCOc1ccc(NC(=O)OCCN2CCN(CCc3ccccc3)C(C)C2)cc1 (centres undefined) | / | / | 11.2µM | / | . | /
COc1cccc(OCc2ccc(C(=O)NCC3CCCO3)cc2)c1 (centres undefined) | 36.6 | . | . | . | . | 27.8
CCOC(=O)c1c(C)[nH]c(C(=O)CN2C(=O)NC(C)(c3ccc4ccccc4c3)C2=O)c1C (centres undefined) | . | ? | / | 5.2µM | . | .
N#CCc1ccc(NC(=O)c2ccc(S(=O)(=O)N3CCCC3)cc2)cc1 | . | ? | 14µM | . | . | .
COc1cccc(C2=NCCc3cc4c(cc32)OCO4)c1OC | . | . | . | . | . | .
Cc1cccc(N=C2NC(=O)/C(=C/c3cccnc3)S2)c1 | . | ? | . | ? | . | .
O=C(Nc1nc(-c2ccccn2)cs1)c1ccc(Cl)s1 | . | / | ? | 0.37µM | . | .
O=C(c1ccc(Cl)cc1)C1CCCN(Cc2ccc(Oc3ncccn3)cc2)C1 (centres undefined) | . | . | 11.2µM | ? | . | .
CSc1ccccc1C(=O)C1CCCN(Cc2ccncc2)C1 (centres undefined) | . | ? | ? | 1.17µM | . | .
CC1C(=O)O[C@@H]2C[C@@H](C)[C@@H]3CCC(=O)[C@@]3(C)[C@@H](O)[C@H]12 (some centres undefined) | . | . | . | . | . | .
Cc1ccc(-n2c(C)c(C)c3c(NCCO)ncnc32)cc1 | 61.0 | . | . | . | . | 39.7
CC(C)(C)c1ccc(C(=O)C2CCCN(Cc3ccon3)C2)cc1 (centres undefined) | 32.6 | . | . | ? | . | 21.6
CCOC(=O)N1CCC(N2CCCC(C(=O)c3cc(C)c(OC)c(C)c3)C2)CC1 (centres undefined) | . | ? | ? | . | . | .

Bioassay records deposited in PubChem by National Center for Advancing Translational Sciences (NCATS).
